Measurements published in PubChem BioAssay (Tox21).
Inconclusive results are not listed. Active and inactive are the calls of the source. Unless noted, calls come from the whole dose curve; as a rule, active = well fitted curve in the direction sought with a large enough effect in the repeat runs; inconclusive = weak or mixed curves; inactive = no such curve, though single readings can be large; an effect the other way counts as inactive or inconclusive.

What was measured:
[1] = qHTS assay for small molecule agonists of the p53 signaling pathway (AID 651631; calls by dose curve; note: nearly all actives have a fitted effect of over 15% in size)
Procedure, shortened: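 Read-out is beta-lactamase FRET fluorescence measured 2 h after substrate addition at room temperature, in HCT-116 cells with a p53 response element-driven reporter exposed to compounds for 16 h at 37 °C.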

[2] = qHTS assay for small molecules that induce genotoxicity in human embryonic kidney cells expressing luciferase-tagged ATAD5 (AID 651632); note: nearly all actives have a fitted effect of over 15% in size
Procedure, shortened: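 Genotoxicity read-out via ATAD5-luciferase: HEK293T cells, 16 hr compound incubation at 37C, Amplite detection.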

[3] = qHTS assay for small molecule agonists of the p53 signaling pathway - cell viability (AID 651633; calls by dose curve;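 note: p53RE-bla HCT reporter cells with a stable beta-lactamase p53 reporter; series mostly up to about 83 µM; nearly all actives have a fitted effect of over 30% in size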)
Procedure, shortened: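 p53RE-bla cells were treated with compound for 16 hours at 37 C. Cytotoxicity was then measured as CellTiter-Glo luminescence after 30 min at room temperature.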

[4] = qHTS assay for small molecules that induce genotoxicity in human embryonic kidney cells expressing luciferase-tagged ATAD5 - cell viability (AID 651634; calls by dose curve; note: nearly all actives have a fitted effect of over 25% in size)
Procedure, shortened: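 Live-cell protease activity (CellTiter-Fluor, fluorescence) indicates viability. HEK293T cells with luciferase-tagged ATAD5; 15.5 hr compound treatment at 37C.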

[5] = qHTS assay for small molecule disruptors of the mitochondrial membrane potential - cell viability (AID 720634; calls by dose curve;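 note: human HepG2 liver cancer cells; series mostly up to about 83 µM; nearly all actives have a fitted effect of over 20% in size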)
Procedure, shortened: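 Human hepatoma HepG2 cells were treated for 1 hr with test chemicals, then given m-MPI dye and CellTiter-Glo. Cell viability reflects luminescence proportional to cellular ATP.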

[6] = qHTS assay to test for compound auto fluorescence at 590 nm (red) in HepG2 cells (AID 720674)
Procedure, shortened: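 Seeding: 2,000 HepG2 cells/well, MEM/10% FBS, overnight 37 C. Dosing: compound vs DMSO. Incubation: 1 hr, 37 C, 5% CO2. Read: fluorescence 540 ex/590 em, Rose Bengal sodium as red reference.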

[7] = qHTS assay to test for compound auto fluorescence at 535 nm (green) in HepG2 cells (AID 720675)
[8] = qHTS assay to test for compound auto fluorescence at 460 nm (blue) in HEK293 cells (AID 720678)
Procedure, shortened: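 HEK293 cells (2,000 per well, medium with 10% dialyzed FBS) attached for 4-5 hr at 37C, then received compound and stood overnight at 37C, 5% CO2. Blue fluorescence was read at Ex/Em 405/460 nm and expressed relative to triamterene.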

[9] = qHTS assay to test for compound auto fluorescence at 590 nm (red) in HEK293 cells (AID 720679)
Procedure, shortened: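 HEK293 cells (2,000/well, medium with 10% dialyzed FBS) attached for 4-5 hr at 37C, received 23 nL compound and were incubated overnight at 37C, 5% CO2. Red fluorescence was then read at 540/590nm Ex/Em, referenced to Rose Bengal sodium.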

[10] = qHTS assay to test for compound auto fluorescence at 535 nm (green) in HEK293 cells (AID 720680)
[11] = qHTS assay to test for compound auto fluorescence at 535 nm (green) in HEK293 cell free culture (AID 720682)
Procedure, shortened: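 Fluorescein serves as the green reference fluorophore; each compound's intrinsic emission at 535 nm (excitation 485 nm) is reported as an equivalent amount of that dye, measured in serum-containing DMEM without cells.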

[12] = qHTS assay to test for compound auto fluorescence at 460 nm (blue) in HepG2 cell free culture (AID 720685)
Procedure, shortened: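 Compound (23 nL) or DMSO pinned into cell-free MEM with 10% FBS; blue fluorescence read at 405/460 nm excitation/emission, expressed as auto-fluorescence equivalency to triamterene.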

[13] = qHTS assay to test for compound auto fluorescence at 535 nm (green) in HepG2 cell free culture (AID 720686)
[14] = qHTS assay to test for compound auto fluorescence at 460 nm (blue) in HepG2 cells (AID 720687)
Procedure, shortened: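 HepG2 cells in MEM with 10% FBS, attached overnight at 37 C, were exposed to compound or DMSO for 1 hr at 37 C, 5% CO2. Blue fluorescence was read at 405/460 nm, with triamterene as reference fluorophore.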

[15] = target: Glucocorticoid receptor (Homo sapiens) (UniProt P04150); test: qHTS assay to identify small molecule agonists of the glucocorticoid receptor (GR) signaling pathway (AID 720691; active = well fitted activation curve with a large enough effect in the signal ratio in the repeat runs, not every such curve was filed as active; the % refers to the signal ratio)
Chain of Glucocorticoid receptor (Homo sapiens) (P04150 whole entry, looked up): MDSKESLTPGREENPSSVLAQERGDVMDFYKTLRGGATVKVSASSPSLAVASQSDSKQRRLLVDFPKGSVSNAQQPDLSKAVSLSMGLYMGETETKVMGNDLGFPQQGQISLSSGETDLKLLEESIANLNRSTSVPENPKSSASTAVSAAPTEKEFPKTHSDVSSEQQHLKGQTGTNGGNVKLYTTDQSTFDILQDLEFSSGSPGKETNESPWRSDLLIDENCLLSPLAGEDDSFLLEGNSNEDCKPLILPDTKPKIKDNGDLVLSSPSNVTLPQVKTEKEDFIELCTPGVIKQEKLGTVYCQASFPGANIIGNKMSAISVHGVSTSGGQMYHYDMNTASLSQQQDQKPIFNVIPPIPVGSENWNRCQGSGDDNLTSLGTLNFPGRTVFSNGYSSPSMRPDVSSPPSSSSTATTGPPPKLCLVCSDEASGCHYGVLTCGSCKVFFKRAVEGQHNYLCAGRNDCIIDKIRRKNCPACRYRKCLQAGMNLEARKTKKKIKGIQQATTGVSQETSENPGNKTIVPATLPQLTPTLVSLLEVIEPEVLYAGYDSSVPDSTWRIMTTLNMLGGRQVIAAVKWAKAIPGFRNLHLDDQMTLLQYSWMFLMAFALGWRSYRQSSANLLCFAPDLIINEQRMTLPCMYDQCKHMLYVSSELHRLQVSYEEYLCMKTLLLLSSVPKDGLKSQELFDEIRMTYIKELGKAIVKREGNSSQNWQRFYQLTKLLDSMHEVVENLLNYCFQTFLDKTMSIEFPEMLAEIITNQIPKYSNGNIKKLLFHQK
Procedure, shortened: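 Beta-lactamase reporter activity, read as fluorescence intensity, was measured in GR-bla HeLa cells exposed to compounds for 18 h at 37 C and then loaded with LiveBLAzer B/G FRET substrate for 2 h at room temperature.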

[16] = target: Glucocorticoid receptor (Homo sapiens) (UniProt P04150); test: qHTS assay to identify small molecule antagonists of the glucocorticoid receptor (GR) signaling pathway (AID 720692; active = well fitted inhibition curve with a large enough effect in the signal ratio in the repeat runs, not every such curve was filed as active; the % refers to the signal ratio)
Procedure, shortened: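 Fluorescence from cleaved LiveBLAzer B/G FRET substrate reports GRE-driven beta-lactamase in HeLa cells; compounds are tested against 5 nM dexamethasone (final) over 18 h at 37 C, substrate incubation 2 h at room temperature.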

[17] = qHTS assay for small molecule disruptors of the mitochondrial membrane potential (AID 720635); note: potency is the fitted concentration of half-maximal effect
Procedure, shortened: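 HepG2 cells exposed to compound 1 hr at 37C, then Mito-MPS dye 30 min. Ratio read of aggregate (540/590 nm) versus monomer (490/535 nm) fluorescence.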

[18] = qHTS assay to test for compound auto fluorescence at 590 nm (red) in HepG2 cell free culture (AID 720684)
Procedure, shortened: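 Compound was pinned into wells holding MEM with 10% FBS and no cells, and red fluorescence was read at Ex/Em 540/590 nm. Signal is expressed as auto fluorescence equivalency relative to Rose Bengal sodium.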

[19] = qHTS assay to test for compound auto fluorescence at 460 nm (blue) in HEK293 cell free culture (AID 720681)
Procedure, shortened: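 Compounds were added to cell-free DMEM with 10% FBS and fluorescence read directly. The blue channel used 405 nm excitation and 460 nm emission, with triamterene as the reference fluorophore.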

[20] = qHTS assay to test for compound auto fluorescence at 590 nm (red) in HEK293 cell free culture (AID 720683)
Procedure, shortened: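 Cell-free wells of DMEM with 10% FBS received compound, and intrinsic fluorescence was read at excitation/emission 540/590 nm. Values expressed as equivalence to Rose Bengal sodium.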

Measured: Potency

CCO[Si](CCCN)(OCC)OCC
not listed: [17] | [18] | [19] | [20]
inactive: all other assays above

Cc1ccc([N+](=O)[O-])cc1S(=O)(=O)O
not listed: [12] | [19] | [20]
inactive: all other assays above

CC(C)CCCCCCCOC(=O)CCCCC(=O)OCCCCCCCC(C)C
not listed: [17]
inactive: all other assays above

O=C1CCCC1
not listed: [9] | [12] | [19]
inactive: all other assays above

C[Si]1(C)O[Si](C)(C)O[Si](C)(C)O[Si](C)(C)O1
not listed: [9] | [12] | [14] | [15] | [16] | [17]
inactive: all other assays above

CC(C)OC(=O)COc1ccc(Cl)cc1Cl
not listed: [12] | [14] | [17] | [18]
inactive: all other assays above

CC(C)CC(=O)CC(C)CC(C)C (stereo not given)
inactive: all assays above

CCCCCCO
not listed: [14] | [17]
inactive: all other assays above

C=Cc1ccc(C)cc1
not listed: [12]
inactive: all other assays above

CC(C)OP(=O)(CP(=O)(OC(C)C)OC(C)C)OC(C)C
not listed: [16] | [17] | [18]
inactive: all other assays above

NCCCCCCN
not listed: [12] | [15] | [16] | [18]
inactive: all other assays above

Cc1ccc2ncccc2c1
not listed: [14] | [19]
inactive: all other assays above

COCCOC(=O)c1ccccc1C(=O)OCCOC
not listed: [14] | [17] | [19] | [20]
inactive: all other assays above

COc1ccc(OC)cc1
not listed: [20]
inactive: all other assays above

CCOCC(=O)O
not listed: [9] | [18] | [20]
inactive: all other assays above

COc1ccc([N+](=O)[O-])cc1N
active: [17] 48.8 µM
not listed: [9] | [14] | [18] | [19]
inactive: all other assays above

O=C(O)c1ccc(S(=O)(=O)N(Cl)Cl)cc1
not listed: [12] | [14] | [17] | [18] | [19]
inactive: all other assays above
